CYP2C9 act – activators of human CYP2C9. P11712. recombinant CYP2C9, luciferin-H conversion, luminescence; stronger effect = higher value; factor 1 = untreated enzyme, 0 = blocked. activation factor at 5 µM. actives 1.4% (n = 96,000);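 active means activation factor of 2 or more for CYP2C9 at a 5 µM dose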
CYP2C19 activ – increases human CYP2C19 enzyme activity; 96,000 tested, under 10 active; recombinant CYP2C19, luciferin-H EGE luminescence; stronger effect = higher value; 0 = fully inhibited enzyme, 1 = untreated enzyme; AID 1025; P33261; activation factor at 5 µM;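 active means activation factor of at least 2 at 5 µM in the primary screen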
Target sequence (P33261 whole entry, looked up): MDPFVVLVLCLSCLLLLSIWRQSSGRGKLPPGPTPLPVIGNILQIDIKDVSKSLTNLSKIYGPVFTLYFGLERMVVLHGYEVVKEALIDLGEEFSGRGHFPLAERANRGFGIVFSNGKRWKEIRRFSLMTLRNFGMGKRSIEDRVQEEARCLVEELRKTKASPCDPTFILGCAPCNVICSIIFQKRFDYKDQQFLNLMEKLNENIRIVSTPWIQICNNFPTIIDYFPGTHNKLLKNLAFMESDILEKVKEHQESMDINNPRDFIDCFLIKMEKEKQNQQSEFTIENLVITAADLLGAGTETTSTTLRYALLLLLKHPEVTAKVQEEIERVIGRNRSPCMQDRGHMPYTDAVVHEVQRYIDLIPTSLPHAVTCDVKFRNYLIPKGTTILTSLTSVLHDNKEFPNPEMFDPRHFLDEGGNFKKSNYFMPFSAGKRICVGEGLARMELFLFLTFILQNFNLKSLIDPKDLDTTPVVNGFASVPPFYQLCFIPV
CYP2C9 inhib – inhibitors of human CYP2C9 | P11712 | inhibition, % at 5 µM | actives 20% (n = 96,000) | CYP2C9 Supersomes, luciferin-H conversion, luminescence | AID 777;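 active means blocking of liver enzyme CYP2C9 beyond about 50% at 5 µM, limit read from the data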
CYP2C19 inhib – inhibitors of human CYP2C19; inhibition, % at 5 µM; CYP2C19 Supersomes, luciferin-H EGE luminescence, 30 min; P33261; actives 21% (n = 96,000);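 active means CYP2C19 inhibition above a set limit at 5 µM in the primary screen, cut at about 50% in these data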
Plk1 PBD FP – inhibitors of human Plk1 polo box domain binding; P53350; Plk1 PBD phosphopeptide binding, fluorescence polarization; inhibition, %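 (tested at about 20 µM)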; actives 0.13% (n = 97,000); AID 693; in the data active means inhibition above about 34%, passing the limit was not always enough
PLK1 kinase inh – blocks human PLK1 kinase activity | P53350 | recombinant PLK1 kinase, TR-FRET peptide phosphorylation | inhibition, % at 10 µM | actives 0.53% (n = 97,000);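 active means inhibition of 50% or more in the single-concentration screen; inactive means inhibition below 50%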
A number is an active result; 0 = inactive; - = no result shown. In the library only some 28% were active in any assay of this set; here they are far more common.

SMILES	CYP2C9 act	CYP2C19 activ	CYP2C9 inhib	CYP2C19 inhib	Plk1 PBD FP	PLK1 kinase inh
Cc1nn(-c2ccccc2)c2c1P(=O)(O)/C(=C1\N(C)c3ccccc3C1(C)C)C=N2	0	0	0	0	0	0
COc1ccccc1-c1nnc2sc(COc3ccc(Cl)cc3)nn12	0	0	88	81	0	0
O=C(O)CN(c1ccc(F)cc1)S(=O)(=O)c1ccc2c(c1)OCCO2	0	0	0	0	0	0
CCOC(=O)C1=C(C)NC(C)=C(C(=O)OCC)C1C(=O)OCC(=O)N1CCc2ccccc21	0	0	82	0	0	0
O=C(Nc1cccc(C(F)(F)F)c1)c1cccnc1N1CCCC1	3.4	0	0	0	0	0
CCOC(=O)Cn1c2ccccc2c2nc3ccccc3nc21	0	0	0	58	0	0
Cc1ccc(S(=O)(=O)N(CCO)c2cc3c(s2)CCCC3)cc1	0	0	0	99	0	0
Cc1cc(C(=O)COC(=O)C2=NNC(=O)CC2)c(C)n1-c1ccc(OC(F)F)cc1	0	0	0	0	0	0
CN(C)c1ccnc2sc3c(=O)n(-c4ccccc4)cnc3c12	0	0	0	0	0	0
Cc1ccc(N(C(=O)C2CCC(=O)N2)C2(C(=O)NC3CCCC3)CCCCC2)cc1 (stereo not given)	0	0	0	0	0	0
COc1ccc(NC(=O)CN2CCN(Cc3ccc4c(c3)OCO4)CC2)cc1OC	0	0	0	0	0	0
COc1cccc(-n2ccnc2SCC(=O)Nc2ccccc2)c1	0	0	0	80	0	0
CCOC(=O)Cc1csc(NC(=O)CCNS(=O)(=O)c2ccc3c(c2)CCC(=O)N3)n1	0	0	56	0	0	0
Cc1nn2c(-c3ccncc3)nnc2c2ccccc12	0	0	0	85	0	0
NC(=O)CN1CCN(c2ccccc2F)CC1	0	0	0	0	-	-
O=C(NC1CCCCC1)c1ccccc1NC(=O)C1CC(=O)N(c2ccccc2)C1 (stereo not given)	-	-	-	-	0	0
CC(=O)Nc1ccc(NC(=O)C(C)OC(=O)CCC(=O)c2ccc(F)cc2)cc1 (stereo not given)	0	0	69	72	0	0
COc1ccc2cc(-c3cc(C(=O)O)c4ccccc4n3)ccc2c1	0	0	0	0	0	0
CCCCNS(=O)(=O)C1CCS(=O)(=O)C1 (stereo not given)	0	0	0	0	0	0
Cn1c(SCc2cc(=O)n3cc(Br)ccc3n2)nnc1C1COc2ccccc2O1 (stereo not given)	0	0	54	0	0	0
C=CCNC(=O)c1ccccc1NS(=O)(=O)c1ccc(SC)cc1	0	0	0	97.3	0	0
COc1cccc(NS(=O)(=O)c2cc(C)sc2C)c1	-	-	-	-	0	0
COc1ccc(S(=O)(=O)NC2CCCCC2)c(C)c1C	0	0	0	96	0	0
COc1ccc(OC)c(S(=O)(=O)NCCC2=CCCCC2)c1	0	0	89.3	100.3	0	0
COc1cc(Cl)c(S(=O)(=O)NCc2cccnc2)cc1Cl	0	0	0	85.1	0	0
SMILES	CYP2C9 act	CYP2C19 activ	CYP2C9 inhib	CYP2C19 inhib	Plk1 PBD FP	PLK1 kinase inh
CCOc1ccc(C2N(c3cc(Cl)ccc3OC)C(=O)C3CCCN32)cc1OC (stereo not given)	0	0	0	72	0	0
Cc1ccc(CC(=O)N2CC(C)OC(C)C2)cc1 (stereo not given)	0	0	0	0	0	0
CCCCN(CCCC)C(=O)CSc1nnc(-c2cc(OC)c(OC)c(OC)c2)o1	0	0	0	0	-	-
COc1cccc(OC)c1OCC(O)CN1CCN(c2ccccc2)CC1 (stereo not given)	0	0	0	0	0	0
O=C(CN1CCC(NC(=O)Cc2ccccc2)CC1)Nc1cccc2ccccc12	0	0	0	0	0	0
Cc1ccc2c(c1)c1c(n2CC(O)Cn2c(C)nc3ccccc32)C(=O)CCC1 (stereo not given)	0	0	86	0	-	-
Cn1c(SCc2nnc(-c3ccccc3Br)o2)nc2sc3c(c2c1=O)CCC3	0	0	94.4	77.4	-	-
O=C(Nn1cnnc1)C(Sc1ccccc1)c1ccccc1 (stereo not given)	0	0	74	61	0	0
COc1ccc(N2CCN(Cc3nc4c(c(=O)[nH]c(=O)n4C)n3CC(C)=O)CC2)cc1	-	-	-	-	0	0
CC1(C)N=C(SCC(=O)Nc2ccc(Cl)cc2)C(c2ccccc2)=N1	0	0	68.0	76.6	0	0
CN(CC(=O)Nn1cnnc1)S(=O)(=O)c1cc(Cl)ccc1Cl	0	0	87	81	0	0
COC(=O)[C@@H](NC(=O)NCc1ccco1)C(C)C	0	0	0	0	0	0
Cn1c(C(=O)OCC(=O)NCC2CCCO2)cc2sccc21 (stereo not given)	-	-	-	-	0	0
Cc1ccc(NC(=O)CS(=O)CC(=O)NCCCN(C)c2ccccc2)cc1 (stereo not given)	0	0	84	60	0	0
CCOc1ccc(Br)cc1CC(=O)O	-	-	-	-	0	0
COc1ccc(C(=O)Nc2cc(OC)nc(OC)n2)cc1	-	-	-	-	0	0
O=C(COC(=O)C12CC3CC(CC(C3)C1)C2)Nc1ncc(Cl)cc1Cl	0	0	0	79	0	0
O=C(NCCc1ccncc1)Nc1ccccc1Cl	0	0	82.3	88.9	0	0
COc1ccc(Nc2nc(N)nc(COc3ccc(OC)cc3)n2)cc1	0	0	0	0	0	0
CN(CCOC(=O)c1ccc2c(c1)OCCO2)Cc1ccccc1	0	0	62	54	0	0
CC(C)Cc1ccc(C(C)C(=O)N2CCOCC2)cc1 (stereo not given)	0	0	66	0	0	0
COc1ccccc1CNC(=O)CC(C)C	0	0	0	0	0	0
Cc1ccc(OCC(O)Cn2c3ccccc3c3ccccc32)cc1 (stereo not given)	0	0	60	63	0	0
O=C(C1CCCCN1S(=O)(=O)c1ccccc1)N1CCN(Cc2ccccc2)CC1 (stereo not given)	0	0	0	62	0	0
C=CCSc1nnc(-c2ccccc2N=Cc2c(C)[nH]n(-c3ccccc3)c2=O)c(=O)[nH]1	0	0	99.0	0	0	0
CC(C)CNC(=O)c1cccc(NC(=O)c2ccco2)c1	0	0	0	0	0	0
CCOC(=O)Cn1cc(C(=O)OC)c2ccccc21	0	0	0	54.0	0	0
COc1cc(OC)cc(C(=O)Nc2ccccc2C(=O)N2CCCC2)c1	0	0	0	0	0	0
CCC(C)NC(=O)C1c2ccccc2C(=O)N(c2ccc(OC)cc2)C1c1ccc(OC)cc1 (stereo not given)	0	0	0	0	0	0
CS(=O)(=O)c1cccc(C(=O)NC(c2ccccc2)c2ccccc2)c1	0	0	97	75	0	0

High-throughput results (PubChem)
